Pf growth 96h – Primary qHTS for delayed death inhibitors of the malarial parasite plastid, 96 hour incubation; P. falciparum luciferase reporter growth, 96 h; Potency, µM (doses to about 28.7 µM), without a hit: at the top dose activity change, negative = inhibition, usual class: inhibitors; 6.9% of 320,000 active
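Delayed-death screen, second-generation endpoint: infected erythrocytes, 2% hematocrit, 0.05% parasitemia final; 96 hours at 37 C, 5% CO2; luciferase detection reagent; luminescence decrease equals reduced growth.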
HCV inh – qHTS Assay for Inhibitors of Hepatitis C Virus (HCV). Potency, µM (doses to about 41.8 µM), inactives show at the top dose activity change, negative = inhibition, usual class: inhibitors. AID 651820, 2012. 3.4% of 340,000 active. Huh7.5.1 HCVcc-Cre infection, luciferase reporter, 44 h
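Whole-lifecycle infectious HCVcc-Cre system; cells 1,000/well, compound then virus (~0.5 moi) added 4 h after plating, 44 h culture. Luciferase read 15 sec following 15 min substrate incubation, room temp.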
AMA1-RON2 inh – qHTS for Inhibitors of AMA1-RON; Towards Development of Antimalarial Drug Lead: Primary Screen. Plasmodium falciparum AMA1 (3D7) - RON2 peptide interaction. AlphaScreen AMA1-biotinylated RON2 peptide binding. Potency, µM (doses to about 58.2 µM), without a hit: at the top dose activity change, negative = inhibition, most hits filed as inhibitors. 0.2% of 360,000 active. AID 720542, 2013;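 further: 0% = vehicle wells and -100% = peptide control; nearly all actives have a fitted effect of over 45% in size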
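AMA1 (3D7) with his tag at 25 nM final met compounds first, then biotinylated RON2 peptide at 25 nM; detection used donor plus acceptor beads, 10 µg/mL apiece, read by AlphaScreen after 30 min at room temperature.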
Pf growth 48h – Primary qHTS for delayed death inhibitors of the malarial parasite plastid, 48 hour incubation; AID 504832, 2011; Potency, µM (series often up to 28.7 µM), for the others: top-dose activity change, negative = inhibition, actives largely listed as inhibitors; P. falciparum luciferase growth in erythrocytes, 48 h; 5.9% of 310,000 active
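Luciferase-expressing parasites in RBCs, 2% Hct / 0.1% parasitemia final; RPMI 1640 + 0.5% Albumax; 37 C, 5% CO2, one generation; luminescence read-out, lower signal = inhibition.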
AmpC inh detg – qHTS Inhibitors of AmpC Beta-Lactamase (assay with detergent); P00811; AmpC hydrolysis of nitrocefin, absorbance 480 nm, 0.01% Triton; Potency, µM (doses to about 114 µM), without a hit: top-dose activity change, negative = inhibition, hits mostly inhibitors; 0.041% of 370,000 active; AID 485294, 2010;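 further: 0% = no-compound wells and -100% = no-enzyme wells; nearly all actives have a fitted effect of over 25% in size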
Target sequence (P00811 whole entry, looked up): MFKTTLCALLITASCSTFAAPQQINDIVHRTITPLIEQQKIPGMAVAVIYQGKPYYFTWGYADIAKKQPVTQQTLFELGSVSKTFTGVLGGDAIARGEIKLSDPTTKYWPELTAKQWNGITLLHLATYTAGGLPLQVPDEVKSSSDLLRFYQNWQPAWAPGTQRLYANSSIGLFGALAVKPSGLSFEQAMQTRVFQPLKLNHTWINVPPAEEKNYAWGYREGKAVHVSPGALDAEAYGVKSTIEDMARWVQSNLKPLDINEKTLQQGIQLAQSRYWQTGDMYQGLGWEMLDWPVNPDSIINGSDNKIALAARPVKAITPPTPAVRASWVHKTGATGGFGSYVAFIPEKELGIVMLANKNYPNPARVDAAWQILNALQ
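AmpC (5.3 nM in the dispensed reagent) in 20 mM phosphate pH 7.0 with 0.01% (detergent screen) or 0.0001% Triton X-100 was preincubated with compounds for 15 min at room temperature. Nitrocefin was then added from an 800 uM solution, and hydrolysis was followed at 480 nm.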
AmpC inh no detg – qHTS Inhibitors of AmpC Beta-Lactamase (assay without detergent); Potency, µM (series often up to 57.1 µM), for the others: at the top dose activity change, negative = inhibition, most hits filed as inhibitors; AmpC nitrocefin hydrolysis, absorbance 480 nm, 0.0001% Triton; 0.52% of 330,000 active; P00811;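 further: plate controls were no compound for no effect and no enzyme for full effect; nearly all actives have a fitted effect of over 20% in size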
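20 mM phosphate pH 7.0 + 0.01% (detergent screen) or 0.0001% Triton X-100; 5.3 nM AmpC reagent; cpd preinc 15 min RT; nitrocefin (800 uM stock) to start; A480 q20 s × 4 min; Activity was normalised to no-enzyme and no-compound control wells.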
Numbers without * were called inactive; [ ] = dose if it differs, or a comment. Compounds with a hit are over-represented: about 11% of the library has one in this group of screens. The call rests on the fitted dose curve; in most records, active means well fitted curve in the direction sought with a large enough effect; inconclusive means small, poorly fitted or top-dose-only effect, or another doubt; inactive means no such curve, though single readings can be large; an effect the other way counts as inactive or inconclusive. Unless noted, on the % scale 0 is the no-effect control and ±100 the full control effect; potency means the concentration at half of the fitted maximal effect.

COc1ccc2c(c1)[C@@]13CCC=C[C@H]1[C@@H](C2)NCC3 was read as Pf growth 96h -6%, HCV inh -8%, AMA1-RON2 inh 3%, Pf growth 48h 12µM*, AmpC inh detg inconclusive and AmpC inh no detg -22%.
Screening CCn1c2ccccc2c2cc(C3C(C#N)=C(C)NC(C)=C3C#N)ccc21 returned Pf growth 96h 0%, HCV inh 11µM*, AMA1-RON2 inh 5%, Pf growth 48h inconclusive, AmpC inh detg -8% and AmpC inh no detg -7%.
Cc1cc(C)nc(SCc2ccc(C(=O)N/N=C/c3ccc(C(=O)O)cc3)cc2)n1 was read as Pf growth 96h -15%, HCV inh -7%, AMA1-RON2 inh -3%, Pf growth 48h inconclusive, AmpC inh detg 2% and AmpC inh no detg -32%.
Cc1ccc(-c2nc(C(=O)NCCCN(C)C)cc3c2[nH]c2ccccc23)cc1 was read as Pf growth 96h 9.3µM*, HCV inh 11µM*, AMA1-RON2 inh -10%, Pf growth 48h 6.6µM*, AmpC inh detg 3% and AmpC inh no detg 30%.
Screening CCOC(=O)C1(CCc2ccccc2)CCN(Cc2ccc3c(c2)OCCO3)CC1 returned Pf growth 96h 10µM*, HCV inh inconclusive, AMA1-RON2 inh inconclusive, Pf growth 48h 2%, AmpC inh detg 0% and AmpC inh no detg -7%.
O=C(NCc1ccccc1)c1ccc(CS(=O)(=O)c2ccc(Br)cc2)o1 was read as Pf growth 96h inconclusive, HCV inh -14%, AMA1-RON2 inh 7%, Pf growth 48h -14%, AmpC inh detg inconclusive and AmpC inh no detg -7%.
Screening Cc1ccc(CC2SC(=Nc3ccccc3)N(c3ccccc3)C2=O)cc1 (stereo not drawn) returned Pf growth 96h 197%, HCV inh -9%, AMA1-RON2 inh 0%[11.6 µM], Pf growth 48h 10µM*, AmpC inh detg -13% and AmpC inh no detg -2%.
For COC(=O)c1c(NC(=O)c2ccc([N+](=O)[O-])o2)sc2c1CCN(C(C)C)C2 the results were Pf growth 96h inconclusive, HCV inh 2.8µM*, AMA1-RON2 inh 2%, Pf growth 48h 15µM*, AmpC inh detg inconclusive and AmpC inh no detg 23%.
COc1ccc(C2c3c(oc4ccc(F)cc4c3=O)C(=O)N2Cc2ccc3c(c2)OCO3)cc1 (stereo not drawn) was read as AmpC inh detg -4%.
For O=C(NCCSc1c(-c2ccccc2)[nH]c2ccccc12)c1ccc(S(=O)(=O)N2CCOCC2)cc1 the results were AmpC inh detg 7%.
Screening Cc1sc2ncnc(N3CCCCC3)c2c1C returned HCV inh inconclusive, AMA1-RON2 inh 1%, Pf growth 48h 0%, AmpC inh detg -6% and AmpC inh no detg 2%.
CCOC(=O)C(CS)NCCN[C@@H](CS)C(=O)OCC (stereo partly drawn) was read as Pf growth 96h -17% and Pf growth 48h -13%.
Screening CCOc1cc(C(=O)Nc2ccc(-c3nc4ccccc4s3)cc2Cl)cc(OCC)c1OCC returned AmpC inh detg 11%.
Screening CC(=O)c1cccc(NC(=O)c2sc(-n3nc(C)c(CCC(C)C)c3C)nc2C)c1 returned AmpC inh detg -1%.
Screening Cc1cc(C(C)(C)C)ccc1OCCOCCN1CCCC1 returned Pf growth 96h inconclusive, HCV inh inconclusive, AMA1-RON2 inh -19%, Pf growth 48h -18%, AmpC inh detg 2% and AmpC inh no detg 18%.
For O=c1oc2ccc(Cl)cc2cc1-c1cn2c(n1)sc1ccccc12 the results were AmpC inh detg -8%.
Screening Cc1cc(C(=O)CSc2nnc(-c3ccncc3)n2-c2ccccc2)c(C)n1C returned Pf growth 96h 17µM*, HCV inh -29%, AMA1-RON2 inh -4%, Pf growth 48h 15µM*, AmpC inh detg inconclusive and AmpC inh no detg 75%.
`COc1ccccc1CN1C[C@@H]2C[C@@H](C3=Cc4cc(Cl)ccc4OC3)N3CCC[C@@]23C1=O` gave Pf growth 96h 13µM*, HCV inh 11µM*, AMA1-RON2 inh -6%, Pf growth 48h inconclusive, AmpC inh detg 0% and AmpC inh no detg 140%.
CC(C)N1CCc2c(sc(NC(=O)c3ccc([N+](=O)[O-])o3)c2C(N)=O)C1 was read as Pf growth 96h 4.7µM*, Pf growth 48h 13µM*, AmpC inh detg -2% and AmpC inh no detg -11%.
CC(C)CNC(=O)c1cccc(Cn2cc(Cl)cn2)c1 was read as Pf growth 96h 10µM*, HCV inh -3%, AMA1-RON2 inh 0%, Pf growth 48h -4%, AmpC inh detg -1% and AmpC inh no detg -11%.
For CC(=O)C(C(C)=O)c1c(Cl)c(O)c(O)c2c(C(=O)c3ccccc3)coc12 the results were Pf growth 96h 2.6µM*, HCV inh 10µM*, AMA1-RON2 inh 64%, AmpC inh detg -15% and AmpC inh no detg -34%.
Screening Cc1ccc(NCc2ccc(O)c3ncccc23)cc1 returned Pf growth 96h 16%, HCV inh 5.6µM*, AMA1-RON2 inh 14%, Pf growth 48h -17%, AmpC inh detg 7% and AmpC inh no detg -23%.
Screening Cc1ccccc1NC(=O)c1sc2nc3n(c(=O)c2c1C)N=C(c1ccccc1)CS3 returned AmpC inh detg -7%.
For CCOC(=O)c1c(C)c(C(=O)NCCc2ccc(OC)cc2)c(C)n1C the results were AmpC inh detg -1%.
Screening O=C1CC2(CCCCC2)Oc2ccc(F)cc21 returned HCV inh 8% and AMA1-RON2 inh 16%.
For O=C(NN=C1CCCC1)c1[nH]c2ccc(Cl)cc2c1-c1ccccc1 the results were Pf growth 96h 13µM*, HCV inh 1%, AMA1-RON2 inh 51%, Pf growth 48h inconclusive, AmpC inh detg -4% and AmpC inh no detg -23%.

High-throughput results: PubChem BioAssay, National Center for Advancing Translational Sciences (NCATS)
